Test results taken from PubChem BioAssay (Tox21).
Several values for one entry are separate records, joined by “and”; a condition that tells them apart may be missing. Identical values can stand only once. Values without a mark were called inactive. Results filed as inconclusive are left out. A call without a number means that no potency is given here. Activity calls are given as the source filed them. The call rests on the fitted dose curve.

What was measured:
[1] = target: Acetylcholinesterase (Homo sapiens) (UniProt P22303); experiment: Acetylcholinesterase (AChE) small molecule antagonists: colormetric cell-based qHTS assay (AID 1347395); further: nearly all actives have a fitted effect of over 30% in size; further: potency means the concentration at half of the fitted maximal effect
Procedure, shortened: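 SH-SY5Y cells, plated overnight at 37 C, were exposed to compounds for 30 min at 37 C and 5% CO2. Acetylthiocholine plus DTNB was then added, and thiocholine from endogenous AChE was quantified colorimetrically after 90 min at 37 C.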

[2] = target: Acetylcholinesterase (Homo sapiens) (UniProt P22303); experiment: Acetylcholinesterase (AChE) small molecule antagonists: enzyme-based qHTS assay (AID 1347397); details: Potency: AChE enzyme activity inhibition; outcome: AChE enzyme activity inhibition; further: nearly all actives have a fitted effect of over 55% in size; further: potency means the concentration at half of the fitted maximal effect
Procedure, shortened: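 rhAChE 50 mU/mL (dispensed) + cpd or DMSO, 30 min RT; add DTNB/acetylthiocholine cocktail, 10 min RT; colorimetric thiocholine readout. qHTS, 1536-well format.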

[3] = target: Acetylcholinesterase (Homo sapiens) (UniProt P22303); experiment: Acetylcholinesterase (AChE) small molecule antagonists: fluorescence cell-based qHTS assay (AID 1347398); details: Potency: AChE activity; outcome: AChE activity; further: nearly all actives have a fitted effect of over 50% in size; further: potency means the concentration at half of the fitted maximal effect
Procedure, shortened: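 Read-out is Thiolite Green fluorescence at Ex/Em = 490/520 nm, formed by reaction with thiocholine released when cellular AChE in SH-SY5Y cells hydrolyzes acetylthiocholine. Compounds were preincubated 30 min at 37 C before substrate.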

[4] = target: Acetylcholinesterase (Homo sapiens) (UniProt P22303); experiment: Acetylcholinesterase (AChE) small molecule antagonists: enzyme-based qHTS assay with human liver microsomes (AID 1347399); details: Potency: qHTS inhibition; outcome: qHTS inhibition; further: nearly all actives have a fitted effect of over 60% in size
Procedure, shortened: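 Recombinant human AChE (50 mU/mL in the enzyme mix) and human liver microsomes (0.25 mg/mL final) were preincubated with compound and NADPH (0.25 mg/mL final) for 30 min at 37 C. Acetylthiocholine/DTNB was then added; thiocholine was read colorimetrically after 10 min at room temperature.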

Chain of Acetylcholinesterase (Homo sapiens) (P22303 whole entry, looked up): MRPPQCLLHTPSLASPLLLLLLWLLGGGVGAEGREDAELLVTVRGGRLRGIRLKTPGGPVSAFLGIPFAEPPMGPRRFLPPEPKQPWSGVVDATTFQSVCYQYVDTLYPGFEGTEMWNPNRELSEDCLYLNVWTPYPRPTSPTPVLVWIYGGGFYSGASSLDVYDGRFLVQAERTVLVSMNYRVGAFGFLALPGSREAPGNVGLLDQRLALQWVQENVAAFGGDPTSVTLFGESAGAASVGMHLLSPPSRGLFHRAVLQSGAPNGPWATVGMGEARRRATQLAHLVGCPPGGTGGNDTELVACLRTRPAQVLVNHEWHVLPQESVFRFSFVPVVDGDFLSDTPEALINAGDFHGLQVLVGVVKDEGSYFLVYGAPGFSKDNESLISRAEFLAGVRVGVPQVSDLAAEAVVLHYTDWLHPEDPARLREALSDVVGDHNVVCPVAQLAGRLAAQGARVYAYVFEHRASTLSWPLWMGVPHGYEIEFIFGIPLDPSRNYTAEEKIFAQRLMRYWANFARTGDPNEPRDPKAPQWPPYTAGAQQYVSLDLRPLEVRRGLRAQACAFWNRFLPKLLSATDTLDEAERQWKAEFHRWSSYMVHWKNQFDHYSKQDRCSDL

Compound	Potency [1]	Potency [2]	Potency [3]	Potency [4]
OCc1ccccc1O	inactive	inactive	inactive	
CC(C)(C)NCC(O)c1ccc(O)c(CO)c1 (stereo not drawn)	inactive	inactive	inactive	
CC(=O)C(=O)O	inactive	inactive	inactive	
NCCOCCO	inactive	inactive	inactive	
CCCC(=O)c1cc(O)c(O)cc1O	inactive	inactive	inactive	
O=C(O)CCc1nc(-c2ccccc2)c(-c2ccccc2)o1	inactive	inactive	inactive	
CC(=O)Nc1ccc2c(c1)Cc1cc(NC(C)=O)ccc1-2	inactive	inactive	inactive	
COc1cc(Cc2cnc(N)nc2N)cc(OC)c1OC	inactive	inactive	inactive	
CCn1nc(C(=O)O)c(=O)c2cc3c(cc21)OCO3	inactive	inactive	inactive	
CC(=O)CC(C)=O	inactive	inactive	inactive	
CSc1nnc(C(C)(C)C)c(=O)[nH]1	inactive	inactive	inactive	
CC(=O)Nc1ccc(CC(=O)O)cc1	inactive	inactive	inactive	
CN(C)C(=O)C(CCN1CCC(O)(c2ccc(Cl)cc2)CC1)(c1ccccc1)c1ccccc1	inactive	inactive	inactive	
Cc1ccc2c(n1)Oc1ccc(C(C)C(=O)OCC(=O)N(C)C)cc1C2 (stereo not drawn)	15.5 µM (active) and 12.3 µM (active)	15.5 µM (active)	4.9 µM (active)	
O=C1c2ccccc2C(=O)N1CCc1noc(-c2ccc(CN3CCCCCC3)s2)n1	6.51 µM (active)	23.1 µM (active)	3.26 µM (active)	
Nc1ccc(Nc2ccccc2)cc1	inactive	inactive	inactive	inactive

Compound	Potency [1]	Potency [2]	Potency [3]	Potency [4]
Cc1cnc(C(=O)NCCc2ccc(S(=O)(=O)NC(=O)NC3CCCCC3)cc2)cn1	inactive	inactive	inactive	
c1ccc2sc(SSN3CCOCC3)nc2c1	inactive	inactive	inactive	inactive
c1ccc2nccnc2c1	inactive	inactive	inactive	inactive
O=S(=O)(c1cccc2cnccc12)N1CCCNCC1	inactive	inactive	inactive	
O=C(Cn1ccnc1[N+](=O)[O-])NCc1ccccc1	inactive	inactive	inactive	inactive
C/C=C(\C)C=O	inactive	inactive	inactive	inactive
O=C1c2c(O)ccc([N+](=O)[O-])c2C(=O)c2c([N+](=O)[O-])ccc(O)c21	0.789 µM (active)	25 µM (active)	8.86 µM (active)	
O=C(O)CS	inactive	inactive	inactive	inactive
CCNC(=O)/C=C/c1cccc(Br)c1	inactive	inactive	inactive	
C=CCCCCCCCCC=O	inactive	inactive	inactive	inactive
COc1ccc(OC)c(C(O)CNC(=O)CN)c1 (stereo not drawn)	inactive	inactive	inactive	
CCOc1ccc2nc(N)sc2c1	inactive	inactive	inactive	
Cn1c(=O)c2[nH]cnc2n(C)c1=O	inactive	inactive	inactive	
CCCCCCCCCCCCCCCO	inactive	inactive	inactive	
Cn1cccc1	inactive	inactive	inactive	
O=S(c1cc(Cl)cc(Cl)c1O)c1cc(Cl)cc(Cl)c1O	inactive	inactive	inactive	
